Inconclusive results are not listed. Entries that show only a call come without a potency. Values without a mark were called inactive. Active and inactive are the calls of the source. The call rests on the fitted dose curve.

The first experiment can be described thus: p53 small molecule agonists, cell-based qHTS assay with rat liver microsomes (AID 1963578). The note with it: HCT-116 p53RE-bla, beta-lactamase ratio, 16 h; series mostly up to 66 µM. Put shortly: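 p53RE-bla cells were exposed to compounds together with rat liver microsomes (0.5 mg/mL final) and NADPH (0.5 mg/mL final) for 16 h at 37 C, then read by LiveBLAzer beta-lactamase fluorescence after 2 h at room temperature.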
On the technique in general: qHTS replaces the single test concentration by a dilution series.
Turning to `C=Cc1c(C)c2cc3[nH]c(cc4nc(cc5nc(cc1[nH]2)C(C)=C5CCC(=O)O)C(CCC(=O)O)=C4C)c(C)c3C=C`, the Potency result was “inactive”.
Take `CCN1/C(=C/C=C/c2sc3ccccc3[n+]2CC)Sc2ccccc21`: the activation is 2.93% [at 13.6 µM].
`c1cnc(N2CCN(Cc3ccc4c(c3)OCO4)CC2)nc1`: the Potency result was “inactive”.
Turning to `C=C[Si]1(C)O[Si](C)(C=C)O[Si](C)(C=C)O[Si](C)(C=C)O1` (stereo unspecified), the Potency result was “inactive”.
The same measure, in the same setting: with `CCN(Cc1cccnc1)C(=O)c1cccc(Cl)c1[C@]1(C)C(=O)N(Cc2ccc(OC)cc2OC)c2ccc(Cl)cc21` the entry was “inactive”.
As for `CCCCCC(C)OC(=O)COc1ccc(Cl)c2cccnc12` (stereo unspecified), the Potency result is “inactive”.
The same measure, in the same setting: to `O=C(N[C@H](CO)[C@H](O)c1ccc([N+](=O)[O-])cc1)C(Cl)Cl` belongs “inactive”.
Same read-out and setting: to `Oc1ccc(C2(c3ccc(O)cc3)CC3CC2C2CCCC32)cc1` (stereo unspecified) belongs “inactive”.
Same read-out and setting: with `Cc1cc(O)c2c(O)c3c(O)cccc3cc2c1` the entry was “inactive”; with `C=Cc1ccc(OC(C)=O)cc1`, “inactive”.
Turning to `N/C(=N\N=C\c1ccc(Cl)cc1)N/N=C/c1ccc(Cl)cc1`, the Potency entry was “inactive”.
Still for that read-out and setting: to `C=C[Si](OC(C)=O)(OC(C)=O)OC(C)=O` belongs “inactive”.
Same read-out and setting: to `O=C1C=CC(=O)N1` belongs “inactive”.
Still for that read-out and setting: with `CCc1ccc2c(c1)C(=O)c1ccccc1C2=O` the entry was “inactive”; with `OCCOCC#CCOCCO`, “inactive”; with `Cc1ccc(O)c2ncccc12`, “inactive”.
As for `Cc1c(Nc2ncccc2C(=O)O)cccc1C(F)(F)F`, the Potency entry was “inactive”.
For the compound `CC1(C)[C@@H](O)CC[C@]2(C)[C@H]3C(=O)C=C4[C@@H]5C[C@@](C)(C(=O)O)CC[C@]5(C)CC[C@@]4(C)[C@]3(C)CC[C@@H]12`, the Potency entry was “inactive”.

A further experiment is described as follows: p53 small molecule agonists, cell-based qHTS assay with human liver microsomes: qHTS cell viability counter screen (AID 1963579). Further: nearly all actives have a fitted effect of over 45% in size. Further: potency means the concentration at half of the fitted maximal effect. The following applies: p53RE-bla HCT-116 viability, ATP luminescence, 16 h, HLM; series mostly up to 66 µM. In outline: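 p53RE-bla cells (4,000/well) were pre-incubated 5 h at 37 C, then given compounds in DMSO plus human liver microsomes (0.5 mg/mL final) and NADPH (0.5 mg/mL final) for 16 h at 37 C. Viability was read by CellTiter-Glo luminescence.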
As to `CCCCCCCOC(=O)CCC`, the Potency result was “inactive”.
For `CCCCCCCCC(=O)OCC(C)OC(=O)CCCCCCCC` (stereo unspecified), the Potency result was “inactive”.
Take `CCN1/C(=C/C=C/c2sc3ccccc3[n+]2CC)Sc2ccccc21`: the activity change, negative = cytotoxicity was 8.44% [at 13.5 µM].
In the case of `CCN(Cc1cccnc1)C(=O)c1cccc(Cl)c1[C@]1(C)C(=O)N(Cc2ccc(OC)cc2OC)c2ccc(Cl)cc21`, the Potency result was “inactive”.
The same measure, in the same setting: with `CCCNC(C)(C)COC(=O)c1ccccc1` the entry was “inactive”; with `CCCCCCCCCCl`, “inactive”.
On the same count and under the same terms, to `CCCCCC(C)OC(=O)COc1ccc(Cl)c2cccnc12` (stereo unspecified) belongs “inactive”; to `CC(=O)Nc1ccc(/C=N/NC(N)=S)cc1`, “inactive”; to `C=O`, “inactive”.
On the same count and under the same terms, with `CC(C)(C)C1=CC(=O)C=C(C(C)(C)C)C1=O` the entry was “inactive”; with `C=CC(=C)CCCC(C)(C)OC(C)=O`, “inactive”.
Consider `CC/C=C\CCCCCCCCCCOC(C)=O`, for which the Potency result is “inactive”.
Same read-out and setting: with `Oc1ccc(C2(c3ccc(O)cc3)CC3CC2C2CCCC32)cc1` (stereo unspecified) the figure was 17.5 µM (active); with `O=c1[nH]c(=O)n([C@H]2C[C@H](O)[C@@H](CO)O2)cc1C(F)(F)F`, “inactive”; with `Cc1cc(O)c2c(O)c3c(O)cccc3cc2c1`, “inactive”.
Same read-out and setting: to `Cc1ccc(Br)cc1` belongs “inactive”; to `CC1CCC(CO)CC1` (stereo unspecified), “inactive”; to `C=Cc1ccc(OC(C)=O)cc1`, “inactive”.
As to `Nc1ccc(/C=C/c2ccc(N)cc2S(=O)(=O)O)c(S(=O)(=O)O)c1`, the activity change, negative = cytotoxicity was -0.304% [at 0.249 µM].
On to `Cc1cccc(N(C)C(=S)Oc2ccc3c(c2)C2CCC3C2)c1` (stereo unspecified), for which the Potency result is “inactive”.
Still for that read-out and setting: to `Cc1c(N)cccc1N` belongs “inactive”.
The same measure, in the same setting: with `CCC(CC)CO` the entry was “inactive”; with `Cc1c(N)c(=O)n(-c2ccccc2)n1C`, “inactive”.
Same read-out and setting: with `O=C(NN1CCCC1)NS(=O)(=O)c1ccc(Cl)cc1` the entry was “inactive”.
In the case of `O=C1C=CC(=O)N1`, the Potency is 21 µM (active).
Still for that read-out and setting: to `CSc1ccc(Oc2ccc(S(N)(=O)=O)cc2CN(C)C)cc1C` belongs “inactive”; to `CCc1ccc2c(c1)C(=O)c1ccccc1C2=O`, “inactive”; to `Cc1ccccc1S`, “inactive”.
On the same count and under the same terms, to `OCCOCC#CCOCCO` belongs “inactive”.
Take `Cc1ccc(O)c2ncccc12`: the Potency entry is “inactive”.
Same read-out and setting: with `COC(OC)(C(=O)c1ccccc1)c1ccccc1` the entry was “inactive”; with `CCCCCCCCS(=O)(=O)O`, “inactive”.

A further experiment in a line: p53 small molecule agonists, cell-based qHTS assay with rat liver microsomes: qHTS cell viability counter screen (AID 1963580). Further: nearly all actives have a fitted effect of over 45% in size. The following applies: p53RE-bla HCT-116 + rat microsomes, ATP viability, 16 h; series mostly up to 66 µM. In outline: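 Luminescent ATP readout (CellTiter-Glo, 30 min at room temperature) reports viability of p53RE-bla HCT-116 cells after 16 h at 37 C with test compounds under metabolic activation by rat liver microsomes and NADPH at 0.5 mg/mL final each.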
On to `C=Cc1c(C)c2cc3[nH]c(cc4nc(cc5nc(cc1[nH]2)C(C)=C5CCC(=O)O)C(CCC(=O)O)=C4C)c(C)c3C=C`, for which the Potency entry was “inactive”.
Same read-out and setting: with `CCCCCCCOC(=O)CCC` the entry was “inactive”; with `CCCCCCCCC(=O)OCC(C)OC(=O)CCCCCCCC` (stereo unspecified), “inactive”.
Take `CCN1/C(=C/C=C/c2sc3ccccc3[n+]2CC)Sc2ccccc21`: the activity change, negative = cytotoxicity is 1.97% [at 13.5 µM].
For `c1cnc(N2CCN(Cc3ccc4c(c3)OCO4)CC2)nc1`, the Potency entry is “inactive”.
Still for that read-out and setting: with `C=C[Si]1(C)O[Si](C)(C=C)O[Si](C)(C=C)O[Si](C)(C=C)O1` (stereo unspecified) the entry was “inactive”; with `CCN(Cc1cccnc1)C(=O)c1cccc(Cl)c1[C@]1(C)C(=O)N(Cc2ccc(OC)cc2OC)c2ccc(Cl)cc21`, “inactive”.
Still for that read-out and setting: with `CCCNC(C)(C)COC(=O)c1ccccc1` the entry was “inactive”; with `CCCCCCCCCCl`, “inactive”.
Still for that read-out and setting: with `CCCCCC(C)OC(=O)COc1ccc(Cl)c2cccnc12` (stereo unspecified) the entry was “inactive”; with `O=C(N[C@H](CO)[C@H](O)c1ccc([N+](=O)[O-])cc1)C(Cl)Cl`, “inactive”.
For the compound `CC(=O)Nc1ccc(/C=N/NC(N)=S)cc1`, the Potency entry was “inactive”.
On the same count and under the same terms, with `C=O` the entry was “inactive”; with `CC(C)(C)C1=CC(=O)C=C(C(C)(C)C)C1=O`, “inactive”.
The same measure, in the same setting: with `C=CC(=C)CCCC(C)(C)OC(C)=O` the entry was “inactive”.
Still for that read-out and setting: with `CC/C=C\CCCCCCCCCCOC(C)=O` the entry was “inactive”.
As to `O=c1[nH]c(=O)n([C@H]2C[C@H](O)[C@@H](CO)O2)cc1C(F)(F)F`, the Potency result is “inactive”.
Same read-out and setting: to `Cc1ccc(Br)cc1` belongs “inactive”; to `CC1CCC(CO)CC1` (stereo unspecified), “inactive”.
Still for that read-out and setting: with `C=Cc1ccc(OC(C)=O)cc1` the entry was “inactive”.
In the case of `Nc1ccc(/C=C/c2ccc(N)cc2S(=O)(=O)O)c(S(=O)(=O)O)c1`, the activity change, negative = cytotoxicity is 0.884% [at 0.249 µM].
Consider `Cc1cccc(N(C)C(=S)Oc2ccc3c(c2)C2CCC3C2)c1` (stereo unspecified), for which the Potency entry was “inactive”.
Still for that read-out and setting: with `Cc1c(N)cccc1N` the entry was “inactive”.
Same read-out and setting: to `CCC(CC)CO` belongs “inactive”; to `Cc1c(N)c(=O)n(-c2ccccc2)n1C`, “inactive”; to `N/C(=N\N=C\c1ccc(Cl)cc1)N/N=C/c1ccc(Cl)cc1`, “inactive”.
On the same count and under the same terms, to `O=C(NN1CCCC1)NS(=O)(=O)c1ccc(Cl)cc1` belongs “inactive”.
For `CSc1ccc(Oc2ccc(S(N)(=O)=O)cc2CN(C)C)cc1C`, the Potency entry was “inactive”.
The same measure, in the same setting: with `Cc1ccccc1S` the entry was “inactive”; with `COC(OC)(C(=O)c1ccccc1)c1ccccc1`, “inactive”.
The same measure, in the same setting: with `CCCCCCCCS(=O)(=O)O` the entry was “inactive”.

(Values after PubChem BioAssay (Tox21).)
